Bioassay records as filed in PubChem BioAssay.
The entries come from a sample that favours hits as a whole.
miR-122 inh: miR-122 suppressors via Renilla sensor increase, primary screen, cell-based, Huh7 psiCHECK-miR122, Renilla luciferase, single point; 48 h; 340,000 tested, 0.14% active; activation, % at 12.5 µM; AID 623901, 2012;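 active = mean activation of 30% or more, with every replicate also reaching 30%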;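 also: 0% = median of neutral control wells and 100% = median of positive control wells; higher luciferase signal means stronger suppression of miR-122 activity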
* marks the source's active call; other numbers are inactive results.

Results for COCC#Cc1cnc2c(c1)C(=O)N([C@H](C)CO)C[C@H](C)[C@H](CN(C)Cc1ccccc1)O2 ?
miR-122 inh: -1.4

How did O=C(Nc1ccc(Br)c(Cl)c1)c1ccco1 do in these assays?
miR-122 inh: -143.9

Results for CCCC(O)C#Cc1cnc2c(c1)C(=O)N([C@H](C)CO)C[C@H](C)[C@H](CN(C)Cc1ccccc1)O2 (some centres not stated) ?
miR-122 inh: -6.1

Results for Cc1cccc(C(=O)Nc2cccc(S(=O)(=O)NCc3ccco3)c2)c1 ?
miR-122 inh: -95.1

How did C[C@@H]1CN([C@H](C)CO)S(=O)(=O)c2ccc(-c3ccc(C(=O)N(C)C)cc3)cc2O[C@@H]1CN(C)C do in these assays?
miR-122 inh: 3.6

What do the screens show for `CCS(=O)(=O)Nc1ccc2c(c1)C(=O)N(C)C[C@H](OC)[C@@H](C)CN[C@@H](C)CO2`?
miR-122 inh: -2.7

How did CN(C)C(=O)c1ccc(-c2ccc([C@H]3[C@@H](CO)N4CCCCN(C(=O)C5CCCC5)C[C@@H]34)cc2)cc1 do in these assays?
miR-122 inh: 30.2*

What do the screens show for `CC(C)CC#Cc1cnc2c(c1)C(=O)N([C@H](C)CO)C[C@@H](C)[C@@H](CN(C)C(=O)Nc1cc(F)ccc1F)O2`?
miR-122 inh: 10.1

What do the screens show for `COc1ccc(S(=O)(=O)Nc2cc(Cl)ccc2OC)cc1`?
miR-122 inh: -137.5

How did COc1cccc(NC(=O)N(C)C[C@@H]2Oc3cc(C#Cc4ccccc4)ccc3S(=O)(=O)N([C@H](C)CO)C[C@@H]2C)c1 do in these assays?
miR-122 inh: 4.3

Results for COc1ccc(-c2cnc3c(c2)C(=O)N([C@H](C)CO)C[C@@H](C)[C@@H](CN(C)C(=O)C2CCOCC2)O3)cc1 ?
miR-122 inh: -3.2

How did C[C@@H]1CN([C@@H](C)CO)C(=O)c2cccc(NC(=O)C3CCCCC3)c2O[C@@H]1CN(C)Cc1ccc(C(=O)Nc2ccccc2N)cc1 do in these assays?
miR-122 inh: -166.4

How did C[C@@H]1CN([C@H](C)CO)C(=O)c2cc(-c3ccccc3F)cnc2O[C@H]1CN(C)Cc1ccccc1F do in these assays?
miR-122 inh: -35.7

Results for C[C@@H]1CN([C@@H](C)CO)S(=O)(=O)c2ccc(C#Cc3ccccc3F)cc2O[C@@H]1CN(C)C(=O)c1ccc2c(c1)OCO2 ?
miR-122 inh: 41.2*

What do the screens show for `CCCC#Cc1ccc2c(c1)O[C@H](CN(C)S(C)(=O)=O)[C@H](C)CN([C@H](C)CO)S2(=O)=O`?
miR-122 inh: -16.4

How did C[C@H](O)C#Cc1ccc2c(c1)O[C@@H](CN(C)Cc1cccnc1)[C@@H](C)CN([C@@H](C)CO)S2(=O)=O do in these assays?
miR-122 inh: -1.9

How did COc1ccc(C#Cc2ccc3c(c2)O[C@@H](CN(C)C(=O)NC2CCCCC2)[C@@H](C)CN([C@@H](C)CO)S3(=O)=O)cc1 do in these assays?
miR-122 inh: -12.8

How did CCCNC(=O)N(C)C[C@H]1Oc2cc(-c3ccccc3)ccc2S(=O)(=O)N([C@@H](C)CO)C[C@H]1C do in these assays?
miR-122 inh: -6.4

How did C[C@H]1CN([C@@H](C)CO)C(=O)c2cc(Br)cnc2O[C@H]1CN(C)CC1CCOCC1 do in these assays?
miR-122 inh: 11.9

How did CO[C@H]1CN(C)C(=O)c2ccc(NC(=O)Nc3ccccc3)cc2OC[C@@H](C)N(C(C)=O)C[C@H]1C do in these assays?
miR-122 inh: -2.4

How did C[C@@H]1CN([C@@H](C)CO)S(=O)(=O)c2ccc(-c3ccc(C#N)cc3)cc2O[C@H]1CN(C)C(=O)C1CC1 do in these assays?
miR-122 inh: -37.4

Results for C[C@H](CO)N1C[C@H](C)[C@H](CN(C)C(=O)C2CCC2)Oc2cc(-c3ccc(C(=O)N(C)C)cc3)ccc2S1(=O)=O ?
miR-122 inh: 54.7*

How did C[C@H](O)C#Cc1ccc2c(c1)O[C@@H](CN(C)Cc1cncnc1)[C@@H](C)CN([C@@H](C)CO)S2(=O)=O do in these assays?
miR-122 inh: 9.8

What do the screens show for `C[C@@H]1CN([C@@H](C)CO)S(=O)(=O)c2ccc(C#Cc3ccccc3F)cc2O[C@@H]1CN(C)C(=O)Cc1ccncc1`?
miR-122 inh: 57.1*

What do the screens show for `O=C(N/N=C/c1sc2ccccc2c1O)c1ccccc1`?
miR-122 inh: 40.6*

What do the screens show for `c1ccc(CCCNCCCn2cnc3c(OCc4ccccc4)ncnc32)cc1`?
miR-122 inh: 33.5*

How did COCC#Cc1cnc2c(c1)C(=O)N([C@@H](C)CO)C[C@H](C)[C@H](CN(C)C(=O)Nc1c(C)noc1C)O2 do in these assays?
miR-122 inh: -4.7

What do the screens show for `COc1cccc(NC(=O)N(C)C[C@H]2Oc3cc(-c4cccc(C(=O)N(C)C)c4)ccc3S(=O)(=O)N([C@@H](C)CO)C[C@H]2C)c1`?
miR-122 inh: -11.9

How did CO[C@H]1CN(C)C(=O)c2cc(NC(=O)NC(C)C)ccc2OC[C@H](C)N(C(=O)NC(C)C)C[C@@H]1C do in these assays?
miR-122 inh: -4.6

How did C[C@@H]1CN([C@H](C)CO)C(=O)c2cc(C#Cc3cccc(F)c3)cnc2O[C@H]1CN(C)CC1CCOCC1 do in these assays?
miR-122 inh: 0.0

Results for COc1cccc(C(=O)Nc2cc([N+](=O)[O-])ccc2N2CCN(C)CC2)c1 ?
miR-122 inh: -292.0

How did CCCC#Cc1ccc2c(c1)O[C@H](CN(C)C(=O)CC)[C@@H](C)CN([C@@H](C)CO)S2(=O)=O do in these assays?
miR-122 inh: -34.0

How did Cc1ccccc1-c1ccc2c(c1)O[C@@H](CN(C)C(=O)Nc1ccc(F)cc1)[C@@H](C)CN([C@@H](C)CO)S2(=O)=O do in these assays?
miR-122 inh: 37.7*

What do the screens show for `C=CCNC(=S)NNC(=O)Cn1c(-c2ccccc2)cc(=O)n2ncnc12`?
miR-122 inh: 34.0*

Results for C[C@@H]1CN([C@@H](C)CO)S(=O)(=O)c2ccc(C#Cc3ccccn3)cc2O[C@H]1CN(C)Cc1ccc(F)cc1 ?
miR-122 inh: 1.0

What do the screens show for `Cc1ccccc1-c1ccc2c(c1)O[C@@H](CN(C)C(=O)Nc1ccccc1)[C@@H](C)CN([C@@H](C)CO)S2(=O)=O`?
miR-122 inh: -3.8

What do the screens show for `CCNC(=O)C[C@@H]1CC[C@@H]2[C@@H](COc3ccc(NC(=O)C4CCCCC4)cc3C(=O)N2C)O1`?
miR-122 inh: 33.3*

What do the screens show for `C[C@H](CO)N1C[C@H](C)[C@@H](CN(C)C(=O)Cc2ccccc2)Oc2cc(C#Cc3ccccc3F)ccc2S1(=O)=O`?
miR-122 inh: -18.4

Results for COCC(=O)N(C)C[C@H]1Oc2cc(C#Cc3cccnc3)ccc2S(=O)(=O)N([C@@H](C)CO)C[C@@H]1C ?
miR-122 inh: 54.8*

How did CO[C@H]1CN(C)C(=O)c2ccc(NC(=O)Nc3ccccc3)cc2OC[C@@H](C)N(C(C)=O)C[C@@H]1C do in these assays?
miR-122 inh: -2.3

Results for COc1ccccc1S(=O)(=O)N(C)C[C@@H]1Oc2ncc(-c3ccc(C)cc3)cc2C(=O)N([C@@H](C)CO)C[C@H]1C ?
miR-122 inh: 3.6

What do the screens show for `C[C@H](O)C#Cc1cnc2c(c1)C(=O)N([C@H](C)CO)C[C@H](C)[C@H](CN(C)Cc1cncnc1)O2`?
miR-122 inh: 2.6

Results for COc1ccccc1NS(=O)(=O)c1cc(NC(=S)NCC2CCCO2)ccc1C (configuration not stated) ?
miR-122 inh: -99.2

Results for COCC(=O)N(C)C[C@H]1Oc2cc(-c3ccccc3)ccc2S(=O)(=O)N([C@H](C)CO)C[C@H]1C ?
miR-122 inh: 8.1

What do the screens show for `COCCNC(=O)C[C@@H]1CC[C@H]2[C@@H](COc3ccc(NC(C)=O)cc3C(=O)N2C)O1`?
miR-122 inh: -183.3
